According to PubChem BioAssay (EPA / NIEHS):
Inconclusive results are not listed. Some structures have more than one record in an assay (separate samples or runs), and their calls can disagree. Active and inactive are the calls of the source. Rule for the calls, unless noted: active = hit-call score of the fitted dose curve at least 0.9, where 1 is the maximum; inactive = score below 0.9.

Assays:
[1] = BSK_BT_PBMCCytotoxicity: PBMC Cytotoxicity Assessment in the BioMAP Diversity Plus: BT Assay (AID 2284225); conditions: primary human B cells with PBMC;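 note: PBMC viability measured by Alamar Blue dye reduction fluorescence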
Outline: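 Viability by Alamar Blue reduction (6 h, ex/em 546/580 nm) after 90 h culture of SEB/TSST-1-activated PBMC (20 ng/mL each) given compound 1 h before activation. DMSO served as baseline for curve fitting.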

[2] = read-out: Secreted IgG (sIgG), gene 3500; assay: BSK_BT_sIgG: BioMAP Diversity Plus: BT Assay for Secreted IgG (sIgG) Biomarker Activity (AID 2284226); conditions: primary human B cells with PBMC
Outline: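 ELISA quantitation of secreted IgG from human B cells co-cultured with PBMC, sampled 24 h post-dosing. Values fitted relative to DMSO vehicle as baseline, positive fitting direction.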

[3] = BSK_BT_Bcell_Proliferation: Viability Assessment in the BioMAP Diversity Plus: BT Assay for B cell Proliferation (AID 2284227); conditions: primary human B cells with PBMC
Outline: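 SRB-based protein staining (0.1% SRB after 10% TCA fixation, 560 nm) quantifies proliferation in human B cells co-cultured with PBMC, 72 h post-dosing, with signal gain scored relative to DMSO negative control.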

[4] = read-out: Interleukin 6 (IL6), IL6 (gene 3569); assay: BSK_BT_xIL6: BioMAP Diversity Plus: BT Assay for Interleukin 6 (IL6) Biomarker Activity (AID 2284228); conditions: primary human B cells with PBMC
Outline: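 Human B cell plus PBMC co-culture exposed to test chemical for 24 h; secreted IL-6 quantified by Luminex xMAP bead assay. Activity fitted in the positive direction against DMSO as negative control and baseline.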

[5] = read-out: Interleukin 17A (IL17A), IL17A (gene 3605); assay: BSK_BT_xIL17A: BioMAP Diversity Plus: BT Assay for Interleukin 17A (IL17A) Biomarker Activity (AID 2284229); conditions: primary human B cells with PBMC
Outline: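 B cells co-cultured with PBMC were exposed to test chemicals, and secreted IL-17A was quantified 24 h after dosing by Luminex xMAP bead immunoassay. Activity was fitted in the gain direction against DMSO as baseline.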

[6] = read-out: Tumor necrosis factor (Homo sapiens) (UniProt P01375); assay: BSK_BT_xTNFa: BioMAP Diversity Plus: BT Assay for Tumor necrosis factor alpha (TNF-alpha) Biomarker Activity (AID 2284230); conditions: primary human B cells with PBMC
Outline: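 Compounds were added to a B cell plus PBMC co-culture, and after 24 h secreted TNF-alpha was quantified with Luminex xMAP technology, with responses fitted upward from the DMSO control.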

[7] = read-out: Vascular cell adhesion molecule 1 (VCAM1), VCAM1 (gene 7412); assay: BSK_MyoF_VCAM1: BioMAP Diversity Plus: MyoF Assay for Vascular cell adhesion molecule 1 (VCAM1) Biomarker Activity (AID 2284231); conditions: primary human lung fibroblasts
Outline: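 Primary human lung fibroblasts were dosed with test chemical for 24 h, then cell-surface VCAM-1 was measured by ELISA. Activity was fitted in the positive direction against DMSO as negative control and baseline.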

[8] = read-out: Collagen I, COL1A1 (gene 1277); assay: BSK_MyoF_CollagenI: BioMAP Diversity Plus: MyoF Assay for Collagen I Biomarker Activity (AID 2284238); conditions: primary human lung fibroblasts
Outline: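 Human lung fibroblasts were exposed to test chemical for 24 h, then Collagen I was quantified by ELISA. Activity was fitted in the increasing direction against DMSO as the negative control and baseline.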

[9] = read-out: Collagen III, COL3A1 (gene 1281); assay: BSK_MyoF_CollagenIII: BioMAP Diversity Plus: MyoF Assay for Collagen III Biomarker Activity (AID 2284239); conditions: primary human lung fibroblasts
Outline: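 Human lung fibroblasts were dosed with chemicals and, 24 hours later, collagen III was measured by ELISA. Activity was fitted in the positive direction against the DMSO negative-control baseline.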

[10] = read-out: Interleukin 17F (IL17F), IL17F (gene 112744); assay: BSK_BT_xIL17F: BioMAP Diversity Plus: BT Assay for Interleukin 17F (IL17F) Biomarker Activity (AID 2284243); conditions: primary human B cells with PBMC
Outline: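 B cell/PBMC co-culture (human primary), 24 h compound exposure; sIL-17F by Luminex xMAP; gain-of-signal fit vs DMSO baseline.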

[11] = read-out: Actin alpha 1 (ACTA1), ACTA1 (gene 58); assay: BSK_MyoF_ACTA1: BioMAP Diversity Plus: MyoF Assay for Actin alpha 1 (ACTA1) Biomarker Activity (AID 2284244); conditions: primary human lung fibroblasts
Outline: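 alpha-SMA levels read by ELISA against DMSO baseline, 24 h post-dose, in primary human lung fibroblasts. Parallel cultures stained with 0.1% SRB after 10% TCA fixation (560 nm) to flag overt cytotoxicity.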

[12] = read-out: Interleukin 2 (IL2), IL2 (gene 3558); assay: BSK_BT_xIL2: BioMAP Diversity Plus: BT Assay for Interleukin 2 (IL2) Biomarker Activity (AID 2284245); conditions: primary human B cells with PBMC
Outline: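 Secreted IL-2 was read by Luminex xMAP from B cells co-cultured with PBMC (human primary) 24 h post-dosing; activity was analysed as gain of signal relative to DMSO vehicle.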

[13] = read-out: Basic fibroblast growth factor (bFGF), FGF2 (gene 2247); assay: BSK_MyoF_bFGF: BioMAP Diversity Plus: MyoF Assay for Basic fibroblast growth factor (bFGF) Biomarker Activity (AID 2284246); conditions: primary human lung fibroblasts
Outline: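 bFGF was measured by ELISA in primary human lung fibroblasts 24 h after chemical addition. Signal was analysed as positive-direction change relative to DMSO baseline.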

[14] = read-out: Collagen IV, COL4A1 (gene 1282); assay: BSK_MyoF_CollagenIV: BioMAP Diversity Plus: MyoF Assay for Collagen IV Biomarker Activity (AID 2284247); conditions: primary human lung fibroblasts
Outline: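 Collagen IV quantified by ELISA in human lung fibroblast cultures 24 h after chemical treatment, with DMSO as baseline. Parallel SRB staining (0.1% SRB after TCA fixation, 560 nm) flags overt cytotoxicity.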

[15] = CCTE_Shafer_MEA_dev_mutual_information_norm: CCTE's Neural Network Formation Assay for Mutual Information Normalization, Shafer Lab (AID 2284091)
Outline: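 Shared information across electrodes, tracked on days 5, 7, 9 and 12 of network development and collapsed as trapezoidal area under the curve. Rat cortical cultures were treated continuously from plating, with treatment renewed at feeds on DIV 5 and 9; DMSO baseline, negative-direction fit.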

[16] = CCTE_Shafer_MEA_dev_correlation_coefficient_mean: CCTE's Neural Network Formation Assay for Mean Correlation Coefficient, Shafer Lab (AID 2284093)
Outline: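 Read-out: well-mean correlation coefficient of spike trains between electrode pairs, collapsed over four recording days as trapezoidal area-under-the-curve. Developing rat cortical neuron networks grown on MEAs received test chemical continuously from plating.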

[17] = read-out: Monokine induced gamma interferon (MIG), CXCL9 (gene 4283); assay: BSK_KF3CT_MIG: BioMAP Diversity Plus: KF3CT Assay for Monokine induced gamma interferon (MIG) Biomarker Activity (AID 2284248); conditions: primary human keratinocytes with fibroblasts
Outline: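 Human keratinocyte plus foreskin fibroblast primary co-culture dosed with test chemical for 24 h; MIG level measured by ELISA and fitted in the positive direction against DMSO as baseline.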

[18] = CCTE_Mundy_HCI_hNP1_Pro_ResponderAvgInten: CCTE's Proliferation Assay in human neuroprogenitor cells, Mundy Lab (AID 2284224; active = hit-call score of the fitted dose curve at least 0.9, where 1 is the maximum)
Outline: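 Proliferation was scored as BrdU labelling intensity in human neural progenitors derived from WA09 embryonic cells, measured 26.25 hours after chemical dosing. Activity was fitted relative to DMSO.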

[19] = CCTE_Mundy_HCI_hNP1_Casp3_7: CCTE's Caspase-Glo 3/7 Assay in human neuroprogenitor cells for Apoptosis, Mundy Lab (AID 2284240)
Outline: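 Apoptosis is scored by activated caspase-3/7 luminescence in WA09-derived neural progenitor cells, measured 26.5 h after chemical dosing. Values represent gain of signal relative to DMSO vehicle.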

[20] = CCTE_Mundy_HCI_hNP1_CellTiter: CCTE's Cell Titer-Glo 2 Assay in human neuroprogenitor cells for Viability, Mundy Lab (AID 2284241; active = hit-call score of the fitted dose curve at least 0.9, where 1 is the maximum)
Outline: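 Human neural progenitor cells (hNP1, WA09-derived) were plated on poly-L-ornithine/laminin and grown 40 to 44 hours at 37 °C, 5% CO2 before chemical addition. Twenty-four hours later, ATP was measured by CellTiter-Glo luminescence; loss of signal versus DMSO indicates reduced viability.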

Measured: AC50

Tumor necrosis factor (Homo sapiens), sequence (P01375 whole entry, looked up): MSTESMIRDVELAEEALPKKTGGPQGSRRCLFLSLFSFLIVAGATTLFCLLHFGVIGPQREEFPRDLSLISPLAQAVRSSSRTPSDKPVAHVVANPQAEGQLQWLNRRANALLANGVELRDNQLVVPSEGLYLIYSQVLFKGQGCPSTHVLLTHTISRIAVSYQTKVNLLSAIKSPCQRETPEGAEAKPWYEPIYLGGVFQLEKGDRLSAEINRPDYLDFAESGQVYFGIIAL

Cc1ccc(O)c(-n2nc3ccccc3n2)c1
not listed: [15] | [16] | [17] | [18] | [19] | [20]
inactive: all other assays above

OCC(F)(F)C(F)(F)C(F)(F)C(F)(F)C(F)(F)C(F)(F)CO
not listed: [18] | [19] | [20]
inactive: all other assays above

O=C(O)C(F)(F)C(F)(F)C(F)(F)C(F)(F)C(F)(F)C(F)(F)C(F)F
active: [3] 21.8 µM | [11] 0.232 µM
inactive: [1] | [2] | [3] | [5] | [6] | [7] | [8] | [9] | [10] | [11] | [12] | [13] | [17]

OCCCCC(F)(F)C(F)(F)C(F)(F)C(F)(F)F
inactive: [15] | [16] | [18] | [1] | [2] | [3] | [5] | [6] | [7] | [8] | [9] | [19] | [20] | [10] | [11] | [12] | [13] | [14] | [17]
active: [10] 21.7 µM

O=S(=O)(O)CCC(F)(F)C(F)(F)C(F)(F)C(F)(F)C(F)(F)C(F)(F)C(F)(F)C(F)(F)F
not listed: [18] | [20]
inactive: all other assays above

CO[Si](C)(CCC(F)(F)C(F)(F)C(F)(F)C(F)(F)C(F)(F)C(F)(F)F)OC
not listed: [14] | [18] | [19] | [20]
inactive: all other assays above
